aSyn yeast rescue – qHTS of alpha-syn Inhibitors: NCGC Sytravon Library Screen; Potency, µM (doses to about 46.1 µM), most hits filed as activators; AID 1347070, 2019; 94,000 tested, 0.02% active; S. cerevisiae alpha-synuclein toxicity rescue, BacTiter-Glo growth, 24 h; active = well fitted activation curve with a large enough effect; note: 0% is about no effect
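Growth restoration measured by BacTiter-Glo luminescence after 24 hr at 30 deg C; alpha-synuclein yeast, raffinose-pregrown to mid-log, were added at OD600=0.02 in galactose medium onto pinned compounds.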
* marks the source's active call; other numbers are inactive results; i = inactive. This is one part of a sample in which hits are shown more often than they occur. Potency is the fitted concentration of half-maximal effect.

SMILES	aSyn yeast rescue
COc1ccc(NC(=O)c2c(NCc3ccc(C)o3)sc3c2CCC(C)C3)cc1 (stereo not given)	14µM*
COc1ccc(C)cc1NS(=O)(=O)c1c(C(=O)N2CCCCCC2)c(C)n(C)c1C	i
Cc1ccc(NC(=O)Cn2ncn3c(cc4ccccc43)c2=O)cc1C	i
O=C(CCSCc1cccc(Cl)c1)NCc1ccc(F)cc1Cl	28µM*
CCOC(=O)c1cc(-c2ccc(F)cc2)n(CCC(=O)Nc2nc3ccc(OC)cc3s2)c1C	i
COc1ccccc1CNC(=O)CC1N=C2c3ccccc3N=C(SCC(=O)Nc3ccc(F)cc3)N2C1=O (stereo not given)	i
Cc1ccc2c(CC(=O)NCc3ccccc3)coc2c1C	i
CC(C)Cc1nn2c(=O)cc(COC(=O)c3ccccc3NC(=O)c3ccccc3)nc2s1	i
CCN1C(=O)c2ccccc2S(=O)(=O)c2ccc(C(=O)NCc3ccccc3)cc21	i
Cc1cc(OCCn2cc(C(=O)c3cccs3)c3ccccc32)ccc1Cl	i
CCOC(=O)c1c(C)c(-c2ccccc2)n(CC(=O)NC2CCCCCC2)c1C	i
Cc1ccc(-c2nc(S(=O)(=O)c3ccc(C)cc3)c(SCC(=O)c3ccccc3)o2)cc1	18µM*
CCOC(=O)c1c(S(=O)(=O)N2CCCC(C(=O)N3CCN(c4cccc(C)c4C)CC3)C2)c(C)n(C)c1C (stereo not given)	i
CCOc1ccc(NC(=O)c2c(NCc3ccc(C)o3)sc3c2CCCCC3)cc1	i
CC1CCC(NC(=O)C2(C)Cc3ccccc3C(=O)N2Cc2ccccc2Cl)CC1 (stereo not given)	i
CCc1ccccc1NC(=O)N1CCOc2ccccc21	i
Cc1ccc(NC(=O)Cc2ccc(-n3c(C)nc4cccnc43)cc2)c(Cl)c1	i
CCn1c(=O)cc(OCC(=O)N2CCN(c3ccc(C)cc3)C(C)C2)c2ccccc21 (stereo not given)	i
CCOC(=O)c1scc(-c2ccccc2)c1S(=O)(=O)Nc1ccccc1OC	i
Cc1ccccc1CNC(=O)c1cccc(NC(=O)N2CCSc3ncccc32)c1	i
COc1ccccc1C(=O)Oc1c(Sc2ccccc2)c(C)nn1C(C)(C)C	i
Cc1nc(C)c(-c2ccc(SCC(=O)Nc3ccc(Br)cc3)nn2)s1	i
COc1ccc(CCC(=O)NCc2nc3cccnc3n2Cc2ccc(C)cc2)cc1	i
Cc1ccc(C)c(N2CCN(S(=O)(=O)c3c(C(=O)N4CCC(C)CC4)c(C)n(C)c3C)CC2)c1	i
COc1cc(CNCCSc2nnnn2C)ccc1OCc1ccccc1C	i
SMILES	aSyn yeast rescue
CCOc1ccc(OCC)c(NC(=O)CC(C)n2nc(C)cc2C)c1 (stereo not given)	i
Cc1cccc(Cn2c(COc3ccc(Cl)cc3)nc3ccccc32)c1	i
Cc1nc2scc(C)n2c(=O)c1S(=O)(=O)Nc1cccc(O)c1	i
COC(=O)c1scc(-c2ccccc2)c1S(=O)(=O)Nc1cccc(C)c1C	i
Cc1oc(-c2cccc(Cl)c2)nc1CSCC(=O)NCc1ccccc1Cl	20µM*
Cc1oc(-c2ccc(Cl)cc2)nc1CSCC(=O)NCc1ccccc1Cl	i
CSc1ccc(CCNC(=O)c2csc3c2CCCCC3)cc1	i
O=C(CCSCc1ccccc1Cl)NCc1ccc(F)cc1Cl	i
O=C(c1ccccc1F)N1c2nc(-c3ccco3)nn2C2(CCCCC2)[C@@H]2CCCC[C@@H]21	i
O=C(CSc1oc(-c2ccc(F)cc2)nc1S(=O)(=O)c1ccccc1)c1ccc(Cl)cc1	i
Cc1c(CC(=O)NCCc2ccccc2)c(=O)oc2c(C)c3occ(C(C)(C)C)c3cc12	i
CCOc1cccc(C2c3[nH]c4ccccc4c3CCN2C(=O)Cc2cccc(OCC)c2OCC)c1 (stereo not given)	i
Cc1ccc(CNC(=O)c2cc3c(=O)oc4ccc(C)cc4c3s2)cc1	i
CCOc1ccc(NC(=O)c2sc(-n3nc(C)c(CCC(C)C)c3C)nc2C)cc1	i
Cc1c(Cl)ccc2sc(N3CCN(C(=O)C(C)C)CC3)nc12	i
O=S(=O)(/C(=C/c1ccc(C(F)(F)F)cc1)c1nc2ccccc2[nH]1)c1ccccc1	i
CCc1ccc(NS(=O)(=O)c2c(-c3ccccc3)csc2C(=O)OC)cc1	25µM*
COc1cccc(Cc2nc3ccccc3nc2SCC(=O)N2CCCc3ccccc32)c1	i
Cc1ccc(-n2ncc3c(NCCCN4CCOCC4)ncnc32)cc1C	i
Cc1ccc(CCNC(=O)c2ccc3c(c2)N(Cc2cccc(Cl)c2)C(=O)c2ccccc2S3(=O)=O)cc1	i
CCOc1ccccc1NC(=O)Cn1c(=O)n(-c2ccc(F)cc2)c(=O)c2sc3ccccc3c21	i
COc1ccc(NC(=O)CN2C(=O)CC(c3ccc(C)c(C)c3)=Nc3ccccc32)cc1OC	i
COC(=O)c1ccc(OCC2c3cc(OC)c(OC)cc3CCN2C(=O)c2cccc(C)c2)cc1 (stereo not given)	i
CCOc1ccc(CNC(=O)CCn2c(=O)c3cccn3c3ccc(F)cc32)cc1	i
Cc1nc2scc(C)n2c(=O)c1S(=O)(=O)Nc1cccc(C(F)(F)F)c1	11µM*
Cc1cc(C)n(-c2nc(C)c(C)c(=O)n2CC(=O)Nc2ccc(Cl)c(Cl)c2)n1	i
